# Compounds with a hit are over-represented: about 2.3% of the library has one in this group of screens.
# FBPA coupling cs = counter-screen for Giardia aldolase inhibitors: coupling enzyme system; coupling enzyme system counterscreen, AmpLite Red fluorescence; activity change, negative = inhibition, % at 58.2 µM, hits read low; 0.67% of 290,000 active; in the data active = activity change below about -30%
#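 Counterscreen of the coupled detection system alone, without aldolase: glyceraldehyde-3-phosphate coupling enzymes plus AmpLite Red readout. Compounds at 57.5 uM final, 10 min RT preincubation, 20 min RT reaction, fluorescence 525/598 nm.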
# Tau fibril ThT = blocks human tau fibril formation measured by thioflavin T; P10636; recombinant tau K18 P301L, heparin-induced fibrillization, ThT fluorescence; Potency, µM (doses to about 57.4 µM), hits mostly inhibitors; 2.1% of 270,000 active; note: nearly all actives have a fitted effect of over 55% in size
#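 Heparin-induced (20 uM) aggregation of recombinant human K18 P301L tau, 15 uM unlabeled with 0.24 uM labeled, pH 7 acetate buffer, 6 hr at 37 C with compound. Fibrils quantified by 30 uM ThT fluorescence after 1 hr ambient incubation.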
# USP1-UAF1 inh = blocks the human USP1/UAF1 deubiquitinase complex; O94782; recombinant USP1/UAF1, Ub-Rhodamine cleavage fluorescence; Potency, µM (titrated, usually from 57.1 µM), actives largely listed as inhibitors; 0.23% of 390,000 active; AID 743255; note: nearly all actives have a fitted effect of over 60% in size
# Target sequence (O94782 whole entry, looked up): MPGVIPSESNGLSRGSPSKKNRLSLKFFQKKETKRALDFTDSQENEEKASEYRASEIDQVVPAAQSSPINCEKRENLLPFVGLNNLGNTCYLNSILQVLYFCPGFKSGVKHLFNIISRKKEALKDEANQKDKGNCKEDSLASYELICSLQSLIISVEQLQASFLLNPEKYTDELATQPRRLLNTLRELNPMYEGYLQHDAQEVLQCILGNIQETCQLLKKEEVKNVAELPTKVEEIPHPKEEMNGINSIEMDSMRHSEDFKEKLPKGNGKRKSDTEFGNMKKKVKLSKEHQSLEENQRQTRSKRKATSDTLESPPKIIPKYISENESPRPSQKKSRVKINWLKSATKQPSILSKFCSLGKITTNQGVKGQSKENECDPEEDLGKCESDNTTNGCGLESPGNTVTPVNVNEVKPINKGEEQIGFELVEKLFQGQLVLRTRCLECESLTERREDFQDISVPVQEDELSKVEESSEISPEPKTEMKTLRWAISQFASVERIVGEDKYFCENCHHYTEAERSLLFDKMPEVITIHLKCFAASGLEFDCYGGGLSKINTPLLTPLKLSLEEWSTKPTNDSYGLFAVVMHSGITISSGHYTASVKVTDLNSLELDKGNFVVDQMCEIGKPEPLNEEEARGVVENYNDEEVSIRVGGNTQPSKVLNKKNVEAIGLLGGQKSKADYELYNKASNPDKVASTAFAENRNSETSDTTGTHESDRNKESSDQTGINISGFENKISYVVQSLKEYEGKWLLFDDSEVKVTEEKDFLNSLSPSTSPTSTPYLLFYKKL
#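 In this screen, compounds sit with the deubiquitinase complex (1nM) for 15 min at room temperature before Ub-Rho is added at 150nM final. Fluorescence rise is then followed for 6 reads every 60 seconds.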
# Tau fluor cs = counter-screen for tau fibril formation inhibitors; tau K18 P301L Alexa594 fluorescence, heparin fibrillization; Potency, µM (top dose mostly 57.7 µM); 0.93% of 280,000 active; note: nearly all actives have a fitted effect of over 55% in size
#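 Human tau K18 P301L (15 uM unlabeled, 0.24 uM Alexa 594-labeled) in 100 mM sodium acetate pH 7 with 20 uM heparin, 6 hr at 37 C. ThT 30 uM added, 1 hr ambient; Alexa 594 FP and total fluorescence read at 555/632 nm.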
# Tau FP inhib = blocks human tau fibril formation measured by polarization. 0.39% of 280,000 active. P10636. Potency, µM (doses to about 57.7 µM), actives largely listed as inhibitors. AID 1468. K18 P301L tau heparin fibrillization, Alexa594 FP, 6 h; note: nearly all actives have a fitted effect of over 55% in size
#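 Steps: dispense K18 P301L tau (15 uM plus 0.24 uM Alexa 594 tracer, final) in pH 7 sodium acetate; add compound; add heparin (20 uM final); incubate 6 hr, 37 C; add ThT (30 uM final); after 1 hr ambient, read FP.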
# Numbers stand for hits; . = inactive; ? = inconclusive; / = no result shown; ! = a repeat was not active; [ ] = remark or other dose. Unless noted, calls come from the whole dose curve; as a rule, active = well fitted curve in the direction sought with a large enough effect; inconclusive = small, poorly fitted or top-dose-only effect, or another doubt; inactive = no such curve, though single readings can be large; an effect the other way counts as inactive or inconclusive.
SMILES,FBPA coupling cs,Tau fibril ThT,USP1-UAF1 inh,Tau fluor cs,Tau FP inhib
O=S(=O)(NCC(c1ccco1)S(=O)(=O)c1cccs1)c1ccc(F)c(C(F)(F)F)c1 (configuration not stated),/,.,.,.,.
CCCC[C@@H]1CCCO[C@@](C(=O)NCC2CC2)(C(F)(F)F)C1,.,/,/,/,/
COc1ccc2oc(=O)c(/C(C)=N/Nc3ccccc3)cc2c1,.,17.8µM,.,?,.
O=C(NCCc1ccc(Cl)cc1)c1ccc(CSCc2cccc(Cl)c2)o1,/,.,.,.,.
COc1ccccc1OCC(=O)NNc1c2ccccc2nc2ccccc12,.,18µM,.,16µM[quencher],?
O=C(CCn1c(=O)c2cccn2c2cccnc21)N1CCN(c2ccccc2)CC1,/,.,.,.,.
COC(=O)c1scc(-c2ccc(C)cc2)c1S(=O)(=O)N1CCN(c2ccc(C(C)=O)cc2)CC1,/,?,?,.,.
O=[N+]([O-])c1ccc(Cl)c2c1C1C=CCC1C(c1ccccn1)N2 (configuration not stated),.,25µM,?,?,?
O=C1NN(c2ccccc2)C(=O)/C1=C/c1ccc(-c2ccc(C(=O)O)cc2)o1,.,/,.,/,/
Cc1ccc(Oc2c(C(N)=O)cc([N+](=O)[O-])cc2[N+](=O)[O-])cc1,.,8.9µM,.,?,?
NC(=O)CC1Nc2cccc3cccc(c23)NC1=O (configuration not stated),.,.,?,.,.
c1ccc2c(NCCN3CCOCC3)nc(-c3ccoc3)nc2c1,.,/,/,/,/
COc1ccc2[nH]c(O)c(N=NC(=O)Cc3cccs3)c2c1,.,16µM,.,?,.
CCCS(=O)(=O)c1c(S(=O)(=O)CCC)c2cc(CC)ccn2c1C(=O)c1ccc(Cl)cc1,/,.,?,.,.
COc1cc(NC(C)=O)c2ncccc2c1NC(C)=O,.,.,?,.,.
Cc1cc2c(C)nc(N/N=C/c3ccc([N+](=O)[O-])cc3)nc2o1,.,3.16µM,.,.,.
Cc1cc(-n2c(SCc3ccccc3F)nc3n[nH]c(C)c3c2=N)ccc1Cl,.,.,?,.,18µM
CC(C)(C)N1C(=O)[C@@H]2[C@H]3C(=CC[C@H]2C1=O)C(=O)[C@H]1O[C@H]1[C@H]3O,.,?,/,.[11.6 µM],?
Cc1cccc(/C=C/C(=O)c2cc(Br)ccc(=O)c2O)c1,.,14.1µM,?,?,?
O=C(O)/C=C\C(=O)Nc1ccc(N2CCN(c3ccc(F)cc3)CC2)cc1,.,5.62µM,.,?,.
COc1cc(C2NC(=O)c3c(sc4c3CCN(C)C4)N2)cc(OC)c1OC (configuration not stated),/,?,.,.,.
COc1cc2c(cc1OC)n(CC(=O)c1ccc(C)cc1)c(=O)n1nc(CCn3nc(C)cc3C)nc21,/,.,.,.,.
COc1ccc2oc(=O)c(C(=O)Nc3cccc(C(C)=O)c3)cc2c1,.,/,.,/,/
CSCC[C@H](NC(=O)[C@H](Cc1ccccc1)NC[C@@H](NC[C@@H](N)CS)C(C)C)C(=O)O,.,25µM,/,.,?
CCOC(=O)C(C#N)=C1CCC=C(C)C1,/,/,.,/,/
SMILES,FBPA coupling cs,Tau fibril ThT,USP1-UAF1 inh,Tau fluor cs,Tau FP inhib
Cc1cccc(NS(=O)(=O)c2ccc3[nH]c4c(c3c2)CCCCCC4)c1,/,.,.,11.2µM[quencher],.
CCOc1ccc(C(=O)NCC(=O)OCc2c(C)noc2C)cc1,.,.,.,.,.
O=C(Nc1nccs1)C1CC=CCC1 (configuration not stated),.,/,.,/,/
CN1C(=O)c2ccccc2Sc2ccc(NC(=O)COc3ccc(Cl)cc3)cc21,/,.,.,?,?
N=C1S/C(=C\c2ccco2)C(=O)N1c1ccc2c(c1)OCO2,.,16µM,.,?,.
Cc1cc2c(C)nc(N/N=C/c3ccc(F)cc3)nc2o1,.,?,.,.,.
CN1CCc2c(sc(NC(=O)c3cc4cc([N+](=O)[O-])ccc4s3)c2C(N)=O)C1,.,2.2µM,/,?,.
N#Cc1c(Nc2ccccc2)s[nH]c1=O,.,/,.,?,16µM
O=C(Nc1ccc(Cl)cc1)Nc1ccc(N2CCCC2)c(S(=O)(=O)Nc2ccccc2Cl)c1,.,.,.,2.8µM[quencher],?
Cc1cc(C)cc(NC(=O)c2sc3nc(-c4ccccc4)cn3c2C)c1,/,?,.,.,.
C/C(CC(=O)N1CCCC1)=N\NC(=O)c1cc2ccccc2cc1O,-64.7,12.6µM,.,?,.
COc1ccc(NC(=O)c2c(NC(=O)CCC(=O)O)sc3c2CCCCC3)cc1,.,?,.,.,.
NC(=O)N1c2ccccc2CC(=O)c2ccccc21,-32.4!,?,.,.,.
O=C(CN1C(=O)CCSc2ccc(S(=O)(=O)N3CCCC3)cc21)Nc1cccc(Cl)c1,/,.,?,?,.
COc1ccc(/C=C/C(=O)Nc2ccc3nc(N4CCCCC4)cc(C)c3c2)cc1OC,/,2.8µM,.,7.9µM[quencher],?
COc1ccc(C(=O)/C=C/c2ccc(N3CCCCC3)c([N+](=O)[O-])c2)cc1,.,7.9µM,.,?,.
COc1ccc(C2CC(=O)N3CN(Cc4ccco4)CSC3=C2C#N)cc1 (configuration not stated),.,25µM,.,.,?
O=C(O)/C=C\C(=O)Nc1ccc(N2CCN(c3ccc(Cl)c(Cl)c3)CC2)cc1,.,2.24µM,.,?,?
CC1(OC(=O)C2CCCC2)C(=O)C=C2C=C(c3ccsc3)N(CCN3CCOCC3)C=C2C1=O (configuration not stated),-43.8,?,/,.[11.6 µM],?
Cc1ccc(C(=O)N2CCN(c3ccc([N+](=O)[O-])c(NCc4cccnc4)c3)CC2)cc1,.,13µM,.,.,.
CC1=CC2(O)OCCN(CCO)C2=CC1=O (configuration not stated),-67,28µM,.,?,?
COc1ccc(N2CCC(CNC(=O)Nc3ccc(OC)cc3OC)C2)cc1 (configuration not stated),-31,14µM,.,?,.
NS(=O)(=O)c1ccc(N/N=C/c2ccc(C(=O)O)cc2)c([N+](=O)[O-])c1,.,11µM,.,.,.
Cc1cccc(NS(=O)(=O)c2ccc3[nH]c(=O)ccc3c2)c1C,/,.,.,.,.
CCOc1cc(C2C(C(=O)OC)=C(C)NC3=C2C(=O)c2ccccc23)c(Br)cc1OC (configuration not stated),/,?,.,16µM[quencher],.
CCOc1ccc(Nc2nc(N)c([N+](=O)[O-])c(NCc3ccccc3)n2)cc1,.,?,.,14.1µM[quencher],.
COC1=C(N)C(=O)c2nc(C)ccc2C1=O,/,/,7.08µM,/,/
Cc1ccccc1Nc1nc(NCc2ccco2)c2ccccc2n1,.,?,.,?,.
CCOC(=O)c1c(NC(=O)c2ccccc2Cl)sc2c1CCc1ccccc1-2,.,?,.,.,.
